# The panel holds about 83,000 compounds, 20% with a hit somewhere; the sample as a whole holds those more often.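 48-hour exposure, single concentration, 96-well plates; percent growth endpoint where 0 means no net growth. Active: below 10.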 The source made the active and inactive calls.
# System: EKVX NSCLC
# Experiment: NCI-60 one-dose screen, 48 h (100 = growth as untreated, 0 = no growth, -100 = all killed)
# Details: 10 µM unless noted
# Procedure: Growth inhibition of the EKVX human Non-Small Cell Lung tumor cell line is measured as a screen for anti-cancer activity. Cells are grown in 96 well plates and exposed to the test compound for 48 hours. Compounds are tested at a single concentration, which is 10^-5 M for most compounds. The reported endpoint is percent growth (GI% or GIPRCNT), where numbers from 0 - 100% represent growth inhibition, and numbers from -100% - 0 represent cell death. For example, a value of 40 represents 60% growth inhibition. A value of 0 means no net growth occurred over the course of the experiment. A value of -40 indicates 40% of cells at the beginning of the experiment died by the end of the experiment. A value of -100 means all cells are dead at the end of the experiment.
# NCI-60 Human Tumor Cell Lines Screen was performed using the standard one-dose NCI protocol, which is described in more detail at https://dtp.cancer.gov/discovery_development/nci-60/default.htm.
# Compounds with GIPRCNT values below 10 were considered active. Activity score was based on GIPRCNT using the following formula: […]
# Score is 0 for GIPRCNT values of 100 or above, 50 for GIPRCNT values of 0, and 100 for GIPRCNT values of -100.
row,Compound,growth
1,CCN1C(=O)N(CC)C2C1NN=c1s/c(=C\c3ccc(C(F)(F)F)cc3)c(=O)n12 (stereo not given),48.5% (inactive)
2,O=C1NC(=O)/C(=C/c2c(-c3ccccc3)nc3sc(COc4ccccc4)nn23)S1,91.9% (inactive)
3,Cc1nc2ccccc2c(/C=C/c2ccccc2)c1C(=O)/C=C/c1ccccc1,45.9% (inactive)
4,O=C(NNC(=O)c1ccc(NC(=O)c2ccccn2)cc1)Nc1ccc2ccccc2c1,113% (inactive)
5,CN(C)c1ccc(/C=C(\C#N)c2cc3ccccc3[nH]2)cc1,42.2% (inactive)
6,CN(Cc1cnc2nc(N)nc(N)c2n1)c1ccc(C(=O)NC(CCC(=O)O)C(=O)O)cc1Br (stereo not given),67.6% (inactive)
7,Oc1c(CN2CCCC2)cc(CSCc2ccccc2)c2cccnc12,37% (inactive)
8,C#CCn1cnc2cnc(Nc3cccc(NC(=O)C=C)c3)nc21,89.2% [6.25 µM] (inactive)
9,Cc1ccc2nc(NC(=O)CSc3nc(-c4ccccc4)c(C#N)c4nnnn34)sc2c1,106% (inactive)
10,CN1CCN(C(=S)SCCCCOc2cc(=O)oc3ccccc23)CC1,88.1% (inactive)
11,C#CCO[C@H]1CC(CC#C)(CC#C)C(=O)[C@@H]2[C@H]1[C@H]1C[C@@H]3[C@@]4(C)CCC[C@@](C)(C(=O)OC)[C@@H]4CC[C@@]23C=C1C(C)C,94.7% (inactive)
12,CNCc1cccc2c1OCCOCCOCCNS(=O)(=O)c1ccc(cc1)-c1cnc(N)c(n1)C(=O)N2,77.4% (inactive)
13,COc1cc2c(c(OC)c1OC)C(=O)CC(c1cccc(NC(=O)c3ccc(C#N)cc3)c1)O2 (stereo not given),83.8% (inactive)
14,[2H]C([2H])([2H])Oc1ccc(F)cc1/C=C/C(=O)/C=C(/C=C/c1cc(F)ccc1OC([2H])([2H])[2H])OB(F)F,99.7% (inactive)
15,CCCCCN(CCCCC)CC(O)c1cc(C)c2ccc3cc(C(C)C)ccc3c2c1 (stereo not given),63.2% (inactive)
16,Nc1[nH]n2cc(-c3ccc(F)cc3)nc2c1N=Nc1ccc(S(N)(=O)=O)cc1,108% (inactive)
17,Ic1ccccc1I,98.9% (inactive)
18,COc1cc(C2C(C(=O)OCc3ccccc3)=C(C)NC(C)=C2C(=O)OCc2ccccc2)cc(OC)c1OC,31.5% (inactive)
19,CCNc1ccc(-c2nc3ccccc3n3cccc23)cc1,71% (inactive)
20,Cc1ccc(C=C2C(=O)NC(=O)NC2=O)cc1,101% (inactive)

row,Compound,growth
1,Nc1nc(N)c2c(n1)NC(c1ccc(Cl)cc1)C1CCc3ccccc3C1=N2 (stereo not given),35.8% (inactive)
2,CC1C=CC(OC(=O)C(C)(O)CCC(O)(C(=O)OC2CC(O)C(C(C)C)CC2(C)O)C(C)C)(C(C)C)CC1 (stereo not given),-73.6% [4.63 µM] (active)
3,CCOC(=O)/C=C1\S/C(=N\Nc2cc(=O)[nH]c3ccccc23)N(c2ccccc2)C1=O,104% (inactive)
4,CCc1ccc(CCC(=O)Nc2ncc(Cc3cc(Cl)ccc3Cl)s2)o1,42.9% (inactive)
5,O=C(CN1CCCCCC1)Nc1nc2ccc(NCc3ccc(Cl)cc3)cc2s1,96.4% (inactive)
6,C=C1C(=O)O[C@H]2[C@H]1CC/C(COC(=O)c1cc3cc(Cl)ccc3[nH]1)=C\CC[C@@]1(C)O[C@@H]21,-83% (active)
7,CN(C)CCN1C(=O)c2cccc3c(/C=C/CN4C(=O)c5cccc6cccc(c56)C4=O)ccc(c23)C1=O,109% (inactive)
8,O=C1c2cccc3cccc(c23)C(=O)N1C/C=C/c1ccc2c3c(cccc13)C(=O)N(CCO)C2=O,91.5% (inactive)
9,Cc1ccc(-c2csc(NC(=O)c3ccccc3CN3C(=O)c4ccccc4C3=O)n2)cc1,93.6% (inactive)
10,CC(C)(C)n1cc(-c2ccnc(NCCCNS(=O)(=O)c3cccc4ccccc34)c2)c(-c2cccc(F)c2)n1,68.6% (inactive)
11,O=S(=O)(Nc1cc(Sc2cccc3cccnc23)c(O)c2ccccc12)c1ccccc1,36.4% (inactive)
12,CNC(=O)c1cc(Oc2ccc3c(c2)sc2nc(-c4ccc(OC)cc4)cn23)ccn1,52.7% (inactive)
13,COC(=O)c1nc(-c2ccccc2)oc1S(=O)(=O)NCC(c1ccc(Cl)cc1)N1CCOCC1 (stereo not given),96.7% (inactive)
14,O=C(O)COc1ccc(Cl)c(Cl)c1,104% (inactive)
15,O=C(C1CCCCC1)[C@@H]1[C@]2(C(=O)NC3CCCCC32)[C@@H]2CCCN2[C@@]12C(=O)NC1CCC(Cl)CC12 (stereo not given in full),-89.5% [100 µM] (active)
16,COc1cc(OC)c2sc(-c3ccc(-n4cncc4-c4cc(OC)c(OC)c(OC)c4)cc3)nc2c1,58.7% (inactive)
17,CCN1CCN(CC(=O)Nc2nc3ccc(NCc4ccc(F)cc4)cc3s2)CC1,86.6% (inactive)
18,COc1cc(-c2nc3sccn3c2-c2ccnc(NCCNS(=O)(=O)c3ccc(Cl)cc3)n2)ccc1F,48.8% (inactive)
19,COc1ccc(/C=C/C(c2cc(OC)c(OC)c(OC)c2)n2ccnc2)cc1O (stereo not given),81.2% (inactive)
20,COc1ccc(C(=S)N2CCN(c3ccc(Cl)cc3)CC2)cc1,130% (inactive)

# — PubChem BioAssay (NCI)
